# Counter-ions that a name gives are not always drawn.
# Test system: Saccharomyces cerevisiae BY4741 SeMeCo community
# Assay: z-score of subpopulation abundance vs DMSO median, subpopulation auxotrophic for HL; higher = larger share of this subpopulation than in DMSO controls
# Conditions: 10 µM; 24 h; SM minimal medium; subpopulation (auxotrophy): HL
# Method: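 Fluorescent four-plasmid SeMeCo (self-establishing metabolically cooperating S. cerevisiae BY4741 community; plasmids pH-mRuby2, pL-mWasabi, pU-eCFP, pM-TagRFP657) was grown 24 h in minimal SM medium with each Selleck FDA-approved drug at 10 µM in 384-well plates. Cells were fixed and imaged by high-content confocal microscopy. For each auxotrophic subpopulation (and the prototroph), a z-score gives the deviation from the DMSO vehicle-control population median.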
row,Structure (SMILES),z-score of subpopulation abundance
1,CC1CCc2c(N3CCC(O)CC3)c(F)cc3c(=O)c(C(=O)O)cn1c23 (stereo not given) [Nadifloxacin],0
2,CO[C@H]1C[C@@H]2CC[C@@H](C)[C@@](O)(O2)C(=O)C(=O)N2CCCC[C@H]2C(=O)O[C@H]([C@H](C)C[C@@H]2CC[C@@H](OCCO)[C@H](OC)C2)CC(=O)[C@H](C)/C=C(\C)[C@@H](O)[C@@H](OC)C(=O)[C@H](C)C[C@H](C)/C=C/C=C/C=C/1C [Everolimus (RAD001)],12.2
3,CN1C[C@@H]2C[C@H]1CN2c1cc2c(cc1F)c(=O)c(C(=O)O)cn2C1CC1 [Danofloxacin Mesylate],-0.06
4,Cn1nnc(-c2ccc(-c3ccc(N4C[C@H](COP(=O)(O)O)OC4=O)cc3F)cn2)n1 [Tedizolid Phosphate],-0.86
5,CNCC[C@H](Oc1cccc2ccccc12)c1cccs1 [Duloxetine HCl],-1.07
6,COc1cc([C@@H]2c3cc4c(cc3[C@@H](O[C@@H]3O[C@@H]5CO[C@@H](C)O[C@H]5[C@H](O)[C@H]3O)[C@H]3COC(=O)[C@H]23)OCO4)cc(OC)c1O [Etoposide],0.84
7,CN(C)[C@@H]1C(=O)C(C(N)=O)=C(O)[C@@]2(O)C(=O)C3=C(O)c4c(O)ccc(Cl)c4[C@@H](O)[C@H]3C[C@@H]12 [Demeclocycline HCl],0.01
8,CCC(=O)c1c(O)cc(O)cc1O [Flopropione],-0.4
9,C/C=C1\[C@H]2C=C(C)C[C@]1(N)c1ccc(=O)[nH]c1C2 [(-)-Huperzine A (HupA)],-1.26
10,CC1=C(C(=O)O)N2C(=O)[C@@H](NC(=O)[C@H](N)c3ccccc3)[C@H]2SC1 [Cephalexin],0.67
11,CCCCCC(=O)O[C@]1(C(C)=O)CC[C@H]2[C@@H]3CCC4=CC(=O)CC[C@]4(C)[C@H]3CC[C@@]21C [Hydroxyprogesterone caproate],1.2
12,COc1cccc2c1C(=O)c1c(O)c3c(c(O)c1C2=O)C[C@@](O)(C(=O)CO)C[C@@H]3O[C@H]1C[C@H](N)[C@H](O[C@@H]2CCCCO2)[C@H](C)O1 [Pirarubicin],0.37
13,CO[C@@H]1[C@H](OC(=O)/C=C/C=C/C=C/C=C/C(=O)O)CC[C@]2(CO2)[C@H]1[C@@]1(C)O[C@@H]1CC=C(C)C [Fumagillin],1.92
14,Oc1c(Cl)cc(Cl)c(Cl)c1Cc1c(O)c(Cl)cc(Cl)c1Cl [Hexachlorophene],3.85
15,Nc1ccc(S(N)(=O)=O)cc1 [Sulfanilamide],-1.05
16,Cc1ccc(S(=O)(=O)NC(=O)NN2CC3CCCC3C2)cc1 (stereo not given) [Gliclazide],0.12
17,COc1cccc(-c2c(C)n(Cc3c(F)cccc3C(F)(F)F)c(=O)n(C[C@H](NCCCC(=O)O)c3ccccc3)c2=O)c1F [Elagolix Sodium],0.13
18,CC(Cc1ccc(O)c(O)c1)C(C)Cc1ccc(O)c(O)c1 (stereo not given) [Nordihydroguaiaretic acid (NDGA)],-0.39
19,C[C@]12CC[C@@H]3c4ccc(O)cc4CC[C@H]3[C@@H]1C[C@@H](O)[C@@H]2O [Estriol],-0.01
20,CC[C@H]1OC(=O)[C@H](C)[C@@H](O[C@H]2C[C@@](C)(OC)[C@@H](O)[C@H](C)O2)[C@H](C)[C@@H](O[C@@H]2O[C@H](C)C[C@H](N(C)C)[C@H]2O)[C@](C)(O)C[C@@H](C)CN(C)[C@H](C)[C@@H](O)[C@]1(C)O [Azithromycin Dihydrate],0.05

row,Structure (SMILES),z-score of subpopulation abundance
1,O=C1OCCN1/N=C/c1ccc([N+](=O)[O-])o1 [Furazolidone],2.14
2,CC[C@@H]1/C=C(\C)C[C@H](C)C[C@H](OC)[C@H]2O[C@@](O)(C(=O)C(=O)N3CCCC[C@H]3C(=O)O[C@H](/C(C)=C/[C@@H]3CC[C@@H](O)[C@H](OC)C3)[C@H](C)[C@@H](O)CC1=O)[C@H](C)C[C@@H]2OC [Ascomycin (FK520)],2.56
3,Cn1c(=O)c2c(ncn2CC(O)CO)n(C)c1=O (stereo not given) [Dyphylline],-0.71
4,CCC1(c2ccccc2)C(=O)NCNC1=O [Primidone],-0.36
5,COc1ccc2c3c1O[C@H]1C[C@@H](O)C=C[C@@]31CCN(C)C2 [Galanthamine HBr],-0.01
6,CC1(C)S[C@@H]2[C@H](NC(=O)[C@H](NC(=O)N3CCN(S(C)(=O)=O)C3=O)c3ccccc3)C(=O)N2[C@H]1C(=O)O [Mezlocillin Sodium],-0.55
7,Clc1ccc(COC(Cn2ccnc2)c2ccc(Cl)cc2Cl)cc1 (stereo not given) [Econazole],12.8
8,CC[C@H]1OC(=O)[C@H](C)[C@@H](O[C@H]2C[C@@](C)(OC)[C@@H](O)[C@H](C)O2)[C@H](C)[C@@H](O[C@@H]2O[C@H](C)C[C@H](N(C)C)[C@H]2O)[C@](C)(O)C[C@@H](C)C(=O)[C@H](C)[C@@H](O)[C@]1(C)O [Erythromycin],2.42
9,CCN(CC)CCNC(=O)c1cc(Cl)c(N)cc1OC [Metoclopramide HCl],0.1
10,CO[C@H]1O[C@@H]2O[C@@]3(C)CC[C@H]4[C@H](C)CC[C@@H]([C@H]1C)[C@@]24OO3 [Artemether],-0.28
11,OB1OCc2cc(F)ccc21 [Tavaborole (AN-2690)],17.6
12,CCCCCCCCN=C(N)NC(N)=NCc1ccc(Cl)c(Cl)c1 [Olanexidine Hydrochloride semihydrate],11.1
13,O=C(O)c1cc(-c2ccc(F)cc2F)ccc1O [Diflunisal],-0.87
14,Cc1cc(CC(C)CC(C)(C)C)n(O)c(=O)c1 (stereo not given) [Piroctone Olamine],14.6
15,Clc1ccc(C(Cn2ccnc2)OCc2c(Cl)cccc2Cl)c(Cl)c1 (stereo not given) [Isoconazole nitrate],3.07
16,CCN1CCN(c2cc3c(cc2F)c(=O)c(C(=O)O)cn3C2CC2)CC1 [Enrofloxacin],-0.47
17,CC(C(=O)O)c1cccc(C(=O)c2ccccc2)c1 (stereo not given) [Ketoprofen],1.42
18,CO/N=C(\C(=O)N[C@@H]1C(=O)N2C(C(=O)O)=C(Cn3ccc(=N)n3CCO)CS[C@H]12)c1csc(N)n1 [Cefoselis Sulfate],-1.68
19,CC1(C)S[C@@H]2[C@H](NC(=O)C(c3ccccc3)S(=O)(=O)O)C(=O)N2[C@H]1C(=O)O (stereo not given in full) [Sulbenicillin Sodium],0.63
20,CCN(CC)CCOc1ccc(C(=C(Cl)c2ccccc2)c2ccccc2)cc1 [Clomifene citrate],1.64

# From the supplement of paper PMC8975748
